# Experimental data taken from PubChem BioAssay (NCATS).
# Inconclusive results are not listed. Entries that show only a call come without a potency. Unmarked numbers belong to inactive results. Calls of active or inactive are those of the source. Calls follow the shape of the dose curve; as a rule, active = well fitted inhibition curve with a large enough effect; inconclusive = small, poorly fitted or top-dose-only effect; inactive = no such curve, though single readings can be large or run the other way. Where a SMILES comes first, the peptide text is derived from it. [ ]: non-standard residue; d: D form. Hyp = O=C(O)[CH]1C[CH](O)CN1; Phe(ol) = N[CH](CO)Cc1ccccc1; Iva = CC[C](C)(N)C(=O)O; Aib = CC(C)(N)C(=O)O
# Legend:
# [1] = test system: Zika virus NS2B-NS3 protease (unlinked complex); test: Primary screen GU Rhodamine qHTS for Zika virus inhibitors: Unlinked NS2B-NS3 protease assay (AID 1347159); settings: Recombinant ZIKV NS2B-NS3 protease, Rhodamine110 substrate fluorescence; series mostly up to 107 µM; also: nearly all actives have a fitted effect of over 60% in size
# How it was run: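 Unlinked NS2B/NS3, 25 nM; Rhod110 peptide, 1.5 microM; compounds, up to 114 microM. Reaction run 15 min at RT in 10 mM Tris-HCl pH 8.0, 0.01% Tween 20; kinetic fluorescence change fitted with a 4-parameter Hill model.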
# [2] = test system: Zika virus NS2B-NS3 protease (linked construct); test: Primary screen NINDS Rhodamine qHTS for Zika virus inhibitors (AID 1347160); settings: purified NS2B-NS3 protease, Rhodamine110 substrate fluorescence; series mostly up to 57.1 µM; also: nearly all actives have a fitted effect of over 55% in size
# How it was run: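 Single-chain NS2B-NS3 protease, 25 nM, pH 8.0; compounds preincubated 15 min. Activity: Rhodamine110 release from 1.5 microM substrate over 15 min, room temperature, data fitted to 4-parameter Hill.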
# Potency is read from the fitted curve at half-maximal effect.
smiles,measurement,setting,value
CC(=O)CC(=O)Nc1ccc(Cl)c(C(F)(F)F)c1,Potency,[1],inactive
same,Potency,[2],inactive
CC(=O)Nc1cccc(-c2csc(Nc3cc(C)ccn3)n2)c1,Potency,[1],inactive
same,Potency,[2],inactive
CNC1CN(c2ccc3c(=O)c(C(=O)O)cn(-c4nccs4)c3n2)CC1OC (stereo not drawn),"activity change, negative = inhibition",[1],18.7% [at 19.1 µM]
same,"activity change, negative = inhibition",[2],19.1% [at 10.7 µM]
CC(C)(C)Oc1ccc(OCC2Cc3ccccc3CN2C(=O)c2cccc3ccccc23)cc1 (stereo not drawn),Potency,[1],inactive
same,Potency,[2],inactive
Nc1cccc(CNC(=O)c2ccc(Oc3ccc(OCc4cccc(F)c4)cc3)nc2)c1,Potency,[1],inactive
same,Potency,[2],inactive
COc1ccc(C#Cc2ccc(C(=O)N3CCC[C@@H](O)C3)c(F)c2)cc1,Potency,[1],inactive
same,Potency,[2],inactive
CCOc1cn(-c2ccc(F)cc2C)nc1C(=O)Nc1ccc(Oc2ccnc3cc(OC)c(OC)cc23)c(F)c1,Potency,[1],inactive
same,Potency,[2],inactive
Cc1cc(-c2nc3cc(F)ccc3s2)ccc1NC(=O)[C@@H](N)CCCCN,Potency,[1],inactive
same,Potency,[2],inactive
COc1ccc(Cl)c(Nc2ncnc3cc(OCC4CCN(C)CC4)c(OC)cc23)c1,Potency,[1],inactive
same,Potency,[2],inactive
COc1ccccc1C(=O)Nc1cc2c(cc1N1CCCC1)n(C)c(=O)n2C,Potency,[1],inactive
same,Potency,[2],inactive
CCCc1cc(C)[nH]c(=O)c1CNC(=O)c1cc(-c2ccnc(N3CCN(C)CC3)c2)cc2c1cnn2C(C)C,Potency,[1],inactive
same,Potency,[2],inactive
COC(=O)c1ccc2c(c1)nc(NC(=O)c1ccccc1)n2CCCc1ccccc1,Potency,[1],inactive
same,Potency,[2],inactive
CCOC(=O)c1csc(Nc2ccc(Cl)cc2)n1,Potency,[1],inactive
same,Potency,[2],inactive
Clc1ccc(Cn2c(Cc3ccccc3)nc3ccccc32)cc1,Potency,[1],inactive
same,Potency,[2],inactive
C[C@H](Oc1cc(-n2cnc3ccc(CN4CCN(C)CC4)cc32)sc1C(N)=O)c1ccccc1C(F)(F)F,Potency,[1],inactive
same,Potency,[2],inactive
COc1c(C)cc(NC(=O)c2nn(Cc3ccc(F)cc3)c3c2CN(C(=O)c2ccc[nH]2)C[C@]3(C)C(N)=O)cc1C,Potency,[1],inactive
same,Potency,[2],inactive
CC(=O)O[C@@H]1[C@H](O[C@@H]2O[C@@H](CO)[C@H](O)[C@H]2O)[C@@H](O[C@@H]2O[C@@H](C)[C@H](O[C@@H]3OC[C@@H](O)[C@H](O)[C@H]3O)[C@@H](O)[C@H]2O)[C@H](OC(=O)[C@]23CCC(C)(C)C[C@H]2C2=CCC4[C@@]5(C)CC[C@H](O[C@@H]6O[C@H](C(=O)O)[C@@H](O)[C@H](O)[C@H]6O[C@@H]6O[C@H](CO)[C@H](O)[C@H](O)[C@H]6O)[C@@](C)(C=O)C5CC[C@@]4(C)[C@]2(C)C[C@H]3O)O[C@@H]1C (stereo partly drawn),"activity change, negative = inhibition",[1],1.92% [at 19.1 µM]
same,"activity change, negative = inhibition",[2],10.8% [at 10.7 µM]
COc1ccc(CCCN2CCC(COC(c3ccccc3)c3ccccc3)CC2)cc1,Potency,[1],inactive
same,Potency,[2],inactive
Cc1cn2c(n1)Cc1ccc(Cl)cc1C(c1ccc(N)cc1)=N2,Potency,[1],inactive
same,Potency,[2],inactive
Cc1nc(NC(=O)N2CCC[C@H]2C(N)=O)sc1-c1ccnc(C(C)(C)C(F)(F)F)c1,Potency,[1],inactive
same,Potency,[2],inactive
Cn1cc(-c2ccc(F)c(C(F)(F)F)c2)nc1C1CCN(c2ncnc3[nH]ncc23)CC1,Potency,[1],inactive
same,Potency,[2],inactive
CCCNCCc1ccc(NS(=O)(=O)c2ccc(OC(F)(F)F)cc2)cc1,Potency,[1],inactive
same,Potency,[2],inactive
N#Cc1ccc(Nc2nc(-c3ccc(O)cc3O)cs2)cc1C(F)(F)F,Potency,[1],10 µM (active)
same,Potency,[2],17.8 µM (active)
N[C@@H]1c2cccnc2[C@H](OC(=O)N2CCC(n3c(=O)[nH]c4ncccc43)CC2)CC[C@H]1c1cccc(F)c1F,Potency,[1],inactive
same,Potency,[2],inactive
C=C1C(=O)OC2C3=C(C)C(=O)CC3C(C)CC(O)C12 (stereo not drawn),Potency,[1],inactive
same,Potency,[2],inactive
CC(=O)N[C@H]1[C@H](O[C@H]2CC[C@@]3(C)C(CC[C@]4(C)C3CC=C3C5CC(C)(C)CC[C@]5(C(=O)O)C(O)C[C@]34C)C2(C)C)O[C@H](CO[C@@H]2O[C@H](C)[C@H](O)[C@H](O)[C@H]2O[C@@H]2OC[C@@H](O)[C@H](O)[C@H]2O)[C@@H](O)[C@@H]1O (stereo partly drawn),Potency,[1],inactive
same,Potency,[2],inactive
CCCCNc1ncc(C(=O)NCc2ccc(-n3ccnc3)cc2)c(NC2CCC(O)CC2)n1 (stereo not drawn),Potency,[1],inactive
same,Potency,[2],inactive
CCC(C)(NC(=O)C(CCC(N)=O)NC(=O)C1CC(O)CN1C(=O)C(C)(C)NC(=O)C(C)(C)NC(=O)C(CC(C)C)NC(=O)CNC(=O)C(NC(=O)C(C)(C)NC(=O)C(C)(C)NC(=O)C(C)(C)NC(=O)C(Cc1ccccc1)NC(C)=O)C(C)C)C(=O)N1CC(O)CC1C(=O)NC(C)(C)C(=O)NC(CO)Cc1ccccc1 (stereo not drawn) (Ac-F[Aib][Aib][Aib]VGL[Aib][Aib][Hyp]Q[Iva][Hyp][Aib][Phe(ol)]; configuration not given here),"activity change, negative = inhibition",[1],8.8% [at 19.1 µM]
same,outcome,[2],inactive [at 10.7 µM]
CC(=O)Nc1nc(C)c(-c2nc(N3CCCC(O)C3)no2)s1 (stereo not drawn),Potency,[1],inactive
same,Potency,[2],inactive
COc1ccc(-c2cc3onc(-c4ccncc4)c3c(=O)n2C)cc1,Potency,[1],inactive
same,Potency,[2],inactive
CC1CCC(=O)CC(SCC(O)C(=O)O)CCC(=O)O1 (stereo not drawn),Potency,[1],inactive
same,Potency,[2],inactive
COc1cc(N(C)CCN(C)C)c(N)cc1Nc1nccc(-c2cn(C)c3ccccc23)n1,Potency,[1],inactive
same,Potency,[2],inactive
Nc1nc2c(s1)CCN(Cc1ccc(Cl)cc1)CC2,Potency,[1],inactive
same,Potency,[2],inactive
CCCC(Nc1nc(-c2ccc(NC(=O)NCC)c(OC)c2)ncc1C)c1cccnc1 (stereo not drawn),Potency,[1],inactive
same,Potency,[2],inactive
O=c1[nH]cnc2c([C@@H]3N[C@H](CO)[C@@H](O)[C@H]3O)c[nH]c12,Potency,[1],inactive
same,Potency,[2],inactive
CCn1nc(C2CCN(C(=O)CCO)CC2)nc1-c1cnc(N)c(-c2nnc(C(C)(C)C)o2)n1,Potency,[1],inactive
same,Potency,[2],inactive
CN(C)N(C)C(=O)[C@@]1(Cc2ccccc2)CCCN(C(=O)[C@@H](Cc2c[nH]c3ccccc23)NC(=O)C(C)(C)N)C1,Potency,[1],inactive
same,Potency,[2],inactive
CN1CCC(NC(=O)c2cc(-c3c(O)cc(O)cc3Oc3ccc([N+](=O)[O-])cc3)on2)CC1,Potency,[1],inactive
same,Potency,[2],inactive
C/C=C/C=C/c1cc2c(C=O)c(O)c(CC=C(C)C)cc2o1,Potency,[1],12.6 µM (active)
same,Potency,[2],17.8 µM (active)
Fc1ccc2c(CCNCc3cccc(OCC(F)(F)C(F)F)c3)c[nH]c2c1,Potency,[1],inactive
same,Potency,[2],inactive
COc1ccc(OC)c(-c2ccc(NC(=O)c3ccncc3F)cc2)c1,Potency,[1],inactive
same,Potency,[2],inactive
COc1ccc(CCc2nc3cc(-c4c(C)noc4C)ccc3n2CC(C)N2CCOCC2)cc1Cl (stereo not drawn),Potency,[1],inactive
same,Potency,[2],inactive
CCC1C(=O)N(C)c2cnc(Nc3ccc(C(=O)NC4CCN(C)CC4)cc3OC)nc2N1C1CCCC1 (stereo not drawn),Potency,[1],inactive
same,Potency,[2],inactive
Cc1cc(N2CCN(C(=O)Oc3ccc(-c4ccccc4)cn3)CC2)c2ccccc2n1,Potency,[1],inactive
same,Potency,[2],inactive
O=C(Nc1cccnn1)N1CCN(c2nccc(-c3ccc(F)c(F)c3)n2)CC1,Potency,[1],inactive
same,Potency,[2],inactive
CN1CCN(S(=O)(=O)c2ccc(-c3cnc(N)c(C(=O)Nc4cccnc4)n3)cc2)CC1,Potency,[1],inactive
same,Potency,[2],inactive
CC(C)S(=O)(=O)NC[C@H](C)c1ccc(-c2ccc(CCNS(C)(=O)=O)cc2)cc1,Potency,[1],inactive
same,Potency,[2],inactive
C=C(C)C(=O)O[C@H]1C[C@@](C)(O)C2(O)CCC(C)(/C=C3/OC(=O)C(COC)=C31)O2 (stereo partly drawn),Potency,[1],inactive
same,Potency,[2],inactive
Cc1cc(C(=O)Nc2cc(Oc3ccc4nc(NC(=O)C5CC5)cn4n3)ccc2C)n(C)n1,Potency,[1],inactive
same,Potency,[2],inactive
COc1cc2nc(C3CC3)nc(N3CCN(c4ccccc4OC)CC3)c2cc1OC,Potency,[1],inactive
same,Potency,[2],inactive
Cc1ccc(N2CCN(CCC3NC(=O)c4ccccc43)CC2)cc1C (stereo not drawn),Potency,[1],inactive
same,Potency,[2],inactive
COc1cc(N2CCC(N3CCN(C)CC3)CC2)ccc1Nc1ncc(Cl)c(Nc2ccccc2P(C)(C)=O)n1,Potency,[1],inactive
same,Potency,[2],inactive
CC1OC(=O)C[C@@H]2C(C(=O)O)=CO[C@@H](O[C@H]3O[C@H](CO)[C@@H](O)[C@H](O)[C@H]3O)[C@H]12 (stereo partly drawn),Potency,[1],inactive
same,Potency,[2],inactive
CCC(C)CC(=O)OC1C(=O)C(CO)=CC(O)C1C(C)C (stereo not drawn),Potency,[1],inactive
same,Potency,[2],inactive
Cc1cc(-c2ncc(-c3cccnc3)cc2/C=C/c2ccccc2)cnc1-c1cccnc1,Potency,[1],inactive
same,Potency,[2],inactive
CC1=CC2/C=C(\C)CCC(O)C(=O)C(O)CC(=O)C23C(=O)NC(CC(C)C)C3C1C (stereo not drawn),Potency,[1],inactive
same,Potency,[2],inactive
C=C1CC2OC(=O)C(COC)C2C(OC(=O)/C(C)=C\C)CC2(C)OC1=CC2=O (stereo not drawn),Potency,[1],inactive
same,Potency,[2],inactive
C=C(C)C1=C[C@@]2(C)C(=CC1=O)CC[C@@H](O)[C@@H]2C,Potency,[1],inactive
same,Potency,[2],inactive
COc1cc(NC(=O)c2cc(C3CC3)on2)c(OC)cc1Cl,Potency,[1],inactive
same,Potency,[2],inactive
C=C1C(=O)O[C@@H]2C3=C(C)CCC[C@]3(C)CC[C@@]12O,Potency,[1],inactive
same,Potency,[2],inactive
Cc1cc(F)ccc1-c1nc(NCCN=C(N)NC#N)nc2c1ccc(=O)n2-c1c(F)cccc1F,Potency,[1],inactive
same,Potency,[2],inactive
COc1cc(Br)c(S(=O)(=O)Nc2ccc(Cl)c(O[C@@H]3CCN(C)C3)c2)cc1OC,Potency,[1],inactive
same,Potency,[2],inactive
CN1CCN(C2CCN(C(=O)Nc3cc(Oc4ccc(NC(=O)C5(C(=O)Nc6ccc(F)cc6)CC5)c(F)c4)ccn3)CC2)CC1,Potency,[1],inactive
same,Potency,[2],inactive
C=C1[C@H]2CC[C@H](C(=O)O)[C@@]23CC[C@H](C3)C1(C)C,Potency,[1],inactive
same,Potency,[2],inactive
CCN(Cc1ccccc1)C(=O)Cn1c(=O)n(C)c2cnc(-c3ccccc3)nc21,Potency,[1],inactive
same,Potency,[2],inactive
CCn1c(-c2nonc2N)nc2c(C#CCO)ncc(OCCCN)c21,Potency,[1],inactive
same,Potency,[2],inactive
CC(C)(O)c1ccc2c(c1)ncn2-c1cccc(-c2ccccc2C#N)c1,Potency,[1],inactive
same,Potency,[2],inactive
Fc1ccc(-c2nc(-c3c(F)cccc3F)[nH]c2-c2ccncc2)cc1,Potency,[1],inactive
same,Potency,[2],inactive
Cc1nc(-c2cn3c(n2)-c2ccc(-c4cnn(C(C)(C)C(N)=O)c4)cc2OCC3)n(C(C)C)n1,Potency,[1],inactive
same,Potency,[2],inactive
